From PubChem
Shown are actives, neighbours in structure and some others; about 19% of the full set was active somewhere.
DT40 TDP1 CPT = growth inhibition of DT40 Tdp1-/-;hTDP1 cells with camptothecin (screen for TDP1 inhibitors); Potency, µM (top dose mostly 46.2 µM), hits mostly inhibitors; 420,000 compounds, 12% hits; chicken DT40 Tdp1-/-;hTDP1 cells + 20 nM CPT, ATP luminescence, 48 h; AID 686979; note: nearly all actives have a fitted effect of over 55% in size
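Cell growth measured by CellTiter-Glo luminescence after a minimum 48 h, 37 C compound exposure with 20 nM CPT in Tdp1-knockout DT40 cells stably expressing hTDP1, seeded 400/well; qHTS titration format.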
HT1080NT lethal = kills 2HG-producing HT-1080-NT fibrosarcoma cells. HT-1080-NT fibrosarcoma viability, CellTiter-Glo ATP luminescence, 48 h. Potency, µM (top dose mostly 46.1 µM), most hits filed as cytotoxic. 360,000 compounds, 1.6% hits. AID 686970;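 note: NT is the 2HG producing partner of a matched IDH1 knockdown line; nearly all actives have a fitted effect of over 55% in size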
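HT-1080-NT fibrosarcoma cells (2HG-overproducing), 750 cells/well in RPMI with 5% FBS, dosed after 2 h and incubated 48 h at 37C. CellTiter-Glo luminescence normalized to DMSO and no-cell wells; concentration-response curves fitted and classed.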
IL1B secr inh = inflammasome signaling inhibition, IL-1 beta readout. THP-1 LPS/ATP IL-1B secretion, AlphaLISA, 16 h; stronger effect = lower value. activity change, % at 57.5 µM. 360,000 compounds, 4.7% hits. AID 743279; in the data active = activity change below about -50%; inconclusive = mostly about -30% to -49%
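Secreted IL-1B measured by AlphaLISA bead assay after 16 h compound exposure of THP-1 cells; compounds (final up to 57.5 uM) added 1 h before LPS (250 ng/mL) and ATP (1.25 mM) stimulation; lower signal means less secretion.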
HT1080 IDH1KD tx = kills HT-1080 cells with IDH1 knockdown; Potency, µM (doses to about 46.1 µM), hits mostly cytotoxic; 360,000 compounds, 2% hits; HT-1080 IDH1 knockdown viability, ATP luminescence, 48 h
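IDH1KD HT-1080 cells, 750/well, RPMI + 5% FBS; compound pinned after 2 h settling; 48 h, 37 °C; CellTiter-Glo luminescence; % activity normalised to DMSO and no-cell wells; curves fitted, classed by r2 and efficacy.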
TDP1 cell noCPT = qHTS for Inhibitors of human tyrosyl-DNA phosphodiesterase 1 (TDP1): qHTS in cells in absence of CPT. DT40 Tdp1-/- hTDP1 cells, no CPT, ATP luminescence, 48 h. Potency, µM (highest dose often 46.2 µM), most hits filed as inhibitors. 420,000 compounds, 15% hits. AID 686978, 2013; note: nearly all actives have a fitted effect of over 55% in size
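Chicken DT40 Tdp1-/- cells complemented with human TDP1, screened without camptothecin (DMSO vehicle only), 400 cells/well. Compounds pin-transferred, cells incubated at 37 °C for at least 48 hr. Growth read as ATP-dependent luminescence (CellTiter-Glo, 30 min at RT).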
A number is an active result; - = inactive; ? = inconclusive; . = no result given; ! = a repeat was not active; [ ] = remark or other dose. Unless noted, calls come from the whole dose curve; as a rule, active = well fitted curve in the direction sought with a large enough effect; inconclusive = small, poorly fitted or top-dose-only effect, or another doubt; inactive = no such curve, though single readings can be large; an effect the other way counts as inactive or inconclusive.

SMILES	DT40 TDP1 CPT	HT1080NT lethal	IL1B secr inh	HT1080 IDH1KD tx	TDP1 cell noCPT
Cc1cccn2c(=O)c3cc(C(=O)N4COCC4(C)C)n(Cc4ccccc4)c3nc12	-	-	-	-	-
CCCCC/C=C\C\C=C/C=C/C=C/[C@@H](SC[C@H](NC(=O)CC[C@H](N)C(=O)O)C(=O)NCC(=O)O)[C@@H](O)CCCC(=O)O	-[0.628 µM]	.	.	.	-[0.628 µM]
Cc1ccc(Nc2nc(N)nc(N)c2N=O)cc1C	?	-	-	-	?
CC(C)N1CCOC1c1ccccc1 (centres undefined)	?	-	-	-	?
NC(=O)c1ccc(N2CCN(S(=O)(=O)c3ccccc3)CC2)c([N+](=O)[O-])c1	?	-	-	-	7.31µM
O=C(c1cnccn1)N1CCC[C@@]2(CCN(c3ccncc3)C2)C1	-	.	.	.	-
CCOC(=O)C(=O)C1=CN(Cc2ccccc2)C=C(C#N)C1	-	-	-	-	-
N/C(=N/OC(=O)c1ccccc1Cl)c1ncc([N+](=O)[O-])s1	3.7µM	29µM	-88	18µM	8.2µM
O=C(Nc1nc(-c2ccc(Cl)cc2)cs1)C1=COCCO1	23µM	-	-84	-	23µM
CCOC(=O)C1=C(C)NC(SCC(=O)OC)=C(C#N)C1c1ccc(C(=O)OC)cc1 (centres undefined)	?	-	-	-	23µM!
Cc1ccc2cc(C#N)c(N3CCCN(C(=S)NCCCN(C)C)CC3)nc2c1	16.4µM	20.6µM	?	20.6µM	14.6µM
CCc1ccccc1S(=O)(=O)Cc1ccc(C(=O)NCCc2ccc(Cl)cc2)o1	?	.	.	.	18µM
Cc1ccc(C(O)CN2C3=NCCN3c3ccccc32)cc1 (centres undefined)	23µM	-	-	-	16µM
OC1c2cc(Br)ccc2N=C2CCCN21 (centres undefined)	12µM	?	-97	-	18µM
COc1cc2c(cc1OC)C(Nc1ccccc1)=NC(C)(C)C2	-	-	-	-	-
CCc1ccc(NC(=O)Cn2c(=O)c(-c3ccccc3NC(C)=O)nc3ccccc32)cc1	-	.	.	.	-
CCN1CCN(CCCNC(=O)c2ccc3c(c2)NC(=O)c2ccccc2S3)CC1	-	-	-	-	?
CCCCOc1ccc(SCCCN2CCOCC2)cc1	?	-	-	-	?
Cc1ccc(-c2nc3ncccc3o2)cc1NC(=O)c1ccc(-c2cccc(Cl)c2C)o1	?	.	.	.	-
Nc1ccc2nc(-c3ccccc3)cnc2c1	-	-	-	-	-
CCCCOc1ccc(C(=O)N/C(=C/C=C/c2ccccc2)C(=O)NC)cc1	26µM	-	-	-	-
CCCCCn1c(N2CCN(c3cccc(Cl)c3)CC2)nc2c1c(=O)[nH]c(=O)n2C	21µM	-	?	-	23µM
CN1CCCCCC1C(=O)NCC1Cc2cc(-c3cnccn3)ccc2O1 (centres undefined)	-	.	.	.	?
O=C(CCCN1C(=O)/C(=C/c2cccc(Br)c2)SC1=S)NCCCN1CCOCC1	26µM	?	-96	?	?
COc1cccc(N2CCN(CC(=O)c3c[nH]c4ccc(OC)cc34)CC2C)c1 (centres undefined)	21µM	?	-	?	21µM
SMILES	DT40 TDP1 CPT	HT1080NT lethal	IL1B secr inh	HT1080 IDH1KD tx	TDP1 cell noCPT
c1ccc(OCCN2CCN(C(c3ccccc3)c3ccccc3)CC2)cc1	?	-	-	-	14.6µM
CCOC(=O)CN1N=C(/C=C/c2ccccc2)CCC1=O	-	-	-	-	-
COc1ccccc1-c1nnc(C2CCN(S(=O)(=O)c3ccc(F)c(C)c3)CC2)o1	15µM	.	.	.	?
O=C(NCC1Cc2cc(-c3cncnc3)cc(Cl)c2O1)c1cccc(Cn2cccn2)c1 (centres undefined)	-[9.04 µM]	.	.	.	-
Cc1ccc(Cn2cc(CCC(=O)NCC(C)c3ccccc3)c3ccccc32)cc1 (centres undefined)	?	.	.	.	16µM
O=C(/C=C/c1ccc2c(c1)OCO2)Nc1nc2ccc(F)cc2s1	?	-	-	?	-
CCOC(=O)Nc1nc(-c2ccc(Cl)cc2Cl)cs1	?	-	-	-	10µM
COc1ccc(Br)cc1CN(C)CC(=O)Nc1cccc(S(=O)(=O)N2CCCC2)c1	15µM	-	-52	-	10µM
CSc1nc(=O)[nH]nc1Sc1ccccc1	?	-	-	-	?
CCOC(=O)c1cccc(NC(=O)N2CC=C(c3c[nH]c4ccccc34)CC2)c1	?	.	.	.	21µM
CCOC(=O)N1C2=NC(C(=O)OC)=C(C(=O)OC)[C@@H]3N(C)c4ccccc4[C@]23C[C@H]1C(=O)OC	16µM	-	-	-	18µM
Nc1ccc(C=O)cc1	-	.	.	.	-
CC(C#N)N1CCN(S(=O)(=O)c2ccc3c(c2)CCC3)CC1 (centres undefined)	-	-	-	-	-
COc1cccc(CNC(=O)c2c(OC)cc(=O)n3c2CCN(C(=O)C2CC24CCCC4)CC3)c1 (centres undefined)	-	.	.	.	-
O=[N+]([O-])c1ccc(CSc2ncnc3ccccc23)cc1	?	-	-73	-	?
CCc1cc2c(cc3c(=O)n(CC(=O)N4CCCCC4)ncn32)s1	-	.	.	.	?
COc1ccc(C2c3[nH]c4ccccc4c3CCN2Cc2cccn2-c2ncccn2)cc1C (centres undefined)	15µM	26µM	-	23µM	16µM
CCN(CC)CCC(O)(c1ccc2c(c1)OCO2)c1cc(OC)c(OC)c(OC)c1 (centres undefined)	-	-	-	-	-
O=C1N[C@@H](Cc2ccccc2)COC(=O)[C@H](Cc2ccc(F)cc2)CC/C=C/C[C@@H]1CC(=O)N(CCO)Cc1ccccc1	?	-	?	?	?
CCc1cccc(CC)c1NC(=O)C1SC(=Nc2ccccc2C)C(c2nc3ccccc3s2)=C1N (centres undefined)	?	-	-	-	23µM
O=C(CSc1nnc2ccc(-c3ccccc3)nn12)NCC1CCCO1 (centres undefined)	-	-	?	-	-
CCCN1C(C(=O)c2ccccc2)=C(OC(=O)c2ccc(OC)cc2)c2ccccc2S1(=O)=O	5.2µM	.	.	.	5.2µM
COc1cccc(N=Nc2c(N)[nH]n3c(=O)cc(-c4ccccc4)nc23)c1	9.2µM	?	-	?	7.31µM
CCn1cc(C(=O)NCCC(C)C)c(=O)c2cc(S(=O)(=O)N3CCCCC3)ccc21	23µM	-	-	-	?
O=C(NCc1nc2ccccc2[nH]1)c1cccc(S(=O)(=O)N2CCOCC2)c1	-	-	-	-	-
CCCc1ccc(C(=O)NC(=O)c2ccccc2O)cc1	2.3µM	?	-	?	2.9µM
CCn1c(=O)c2c3c(sc2n2c(SCc4ccc(F)cc4)nnc12)CCCC3	?	-	-	-	-
O=C(NC1CCCCC1)N1CCc2ccccc2C1	-	-	-79	-	-
COc1cc(NC2c3ncccc3C(=O)N2Cc2ccco2)cc(OC)c1OC (centres undefined)	-	-	-	-	?
